According to PubChem BioAssay (NCI):
The panel holds about 83,000 compounds, 20% with a hit somewhere; the sample as a whole holds those more often.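 Each cell line was grown in a 96-well plate and treated with one concentration of compound for 48 hours. Values below 10 were considered active.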 A number with no mark means an inactive call. The source made the active and inactive calls.

The compounds below were run on NCI/ADR-RES ovarian (assay: NCI-60 one-dose screen, 48 h (100 = growth as untreated, 0 = no growth, -100 = all killed)). Details: 10 µM unless noted.
With `Cc1cc2c(O)c(-c3cccc(Cl)c3)c3sc(=O)oc3c2cc1C` the growth was 56.3%.
`COC(=O)[C@H]1CCCN1C[C@@H](O)CN1C(=O)/C(=C\c2cc(OC)c(OC)c(OC)c2)c2ccccc21` showed a growth of 102%.
In the case of `CS(=O)(=O)Nc1cc(-c2ccc3ncnc(Nc4c(Cl)ccc5c4OCO5)c3c2)cnc1Cl`, the growth is reported as 3.66% (active).
Work on `COc1ccc(C(=S)N2CCN(c3ccccc3Cl)CC2)cc1OC` yielded a growth of 108%.
With `CC(C)N1CN2C(=S)NC3C2N(C1)C(=S)N3C` (stereo unspecified) the growth was 106%.
`O=Nc1c(-c2c(O)[nH]c3ncccc23)[nH]c2ccccc12` was tested, and the growth was 71.8%.
Work on `O=C(CSc1nnc2n1S(=O)(=O)c1ccccc1N2c1ccccc1)Nc1nc2ccc(F)cc2s1` yielded a growth of 92.8%.
For `O=C1/C(=C/c2ccccc2Br)COc2ccc(O)c(O)c21`, the growth was 7.97% (active).
In the case of `CCOC(=O)C(=Cc1cccc(Br)c1)C(=O)OCC`, the growth is reported as 11.7%.
For `Cc1ccc(-c2cc(-c3ccc(Cl)cc3)nc(NC(=O)c3cccnc3)n2)cc1`, the growth was 104%.
In the case of `Fc1cccc(CNc2c3ccccc3nc3ccccc23)c1F`, the growth is reported as 48.5%.
With `Cc1cc(N)c2cc(NC(=O)/C=C\c3ccccc3Cl)ccc2n1` the growth was 48.9%.
With `N#CC1=C(N)Oc2c(sc3c(F)cccc23)C1c1ccc(F)cc1` (stereo unspecified) the growth was 4.36% (active).
Work on `C/C(=C(/c1ccc(Cl)cc1)c1ccc(OCCN2CCCC2)cc1)c1ccc(Cl)cc1` yielded a growth of 90.4%.
For `COC(=O)c1ccc2c(c1)C(=O)c1c-2n(CCCN)c(=O)c2cc([N+](=O)[O-])ccc12`, the growth was -39.4% (active).
Work on `CS(=O)(=O)C1=CN(CCO)C(=O)N2CCCN=C12` yielded a growth of 106%.
For `O=C(Cn1c(=O)sc2nc3ccccc3nc21)Nc1ncc(Cc2cccc(Cl)c2Cl)s1`, the growth was 89.6%.
In the case of `O=C(N/N=C/c1ccc(F)cc1)c1ccc(C(F)(F)F)nc1Nc1cccc(C(F)(F)F)c1`, the growth is reported as -22.9% (active).
For `COC(=O)[C@]1(C)CCC[C@]2(C)[C@H]3C[C@H]4C(C(C)C)=C[C@]3(CC[C@H]21)[C@H]1[C@@H]4[C@@H](OCCC#N)CC[C@@H]1OCCC#N`, the growth was 41.8%.
With `CN(C)c1ccc(Nc2cc(-c3cccc(OC(F)(F)F)c3)nc3ccc(N4CCCC4)cc23)cc1` the growth was -30.2% (active).
With `CCn1c(=S)sc2c(Nc3ccc(F)cc3)nc(-c3cccnc3)nc21` the growth was 55.4%.

What follows are compounds tested on T-47D breast in the same assay as above. Details: 10 µM unless noted.
Compound `CCOC(=O)c1c(NC(=O)c2ccc(C(C)C)cc2)sc2c(CN(C)C)c(O)ccc12` has a growth of 61%.
Compound `CCOC(=O)c1cnc2ccccc2c1Cl` has a growth of 102%.
`CCN(CC)c1nc(SCc2ccccc2Cl)ncc1C` gave a growth of 86.3%.
Work on `O=C1Nc2ccc(I)cc2C1=O` yielded a growth of 106%.
For `O=S(=O)(NCCNc1nccc(-c2c(-c3cccc(F)c3)nc3occn23)n1)c1ccc(Br)cc1`, the growth was 76.7%.
For `CC(C)c1ccc(COCc2cc(CN3CCCC3)c(O)c3ncccc23)cc1`, the growth was -7.55% (active).
In the case of `COc1ccc2cc(C(=O)c3coc4ccc(O)cc34)ccc2c1`, the growth is reported as 84.2%.
For `O=C(CI)NC1Oc2ccccc2-c2oc(=O)c(-c3ccccc3)cc21` (stereo unspecified), the growth was -42.4% (active).
`Cc1ccc(-n2c(=S)[nH]c3sc4c(c3c2=O)CCC(=O)C4)cc1` showed a growth of 42.4%.
With `C=CCn1c(SCC(=O)Nc2ccc(C(=O)/C=C/c3cc4cc(OC)ccc4nc3Cl)cc2)nnc1-c1ccc(Br)cc1` the growth was 77.7%.
Work on `COc1cccc(/C=C/C(=O)c2cc3c(N)c(C(=O)Nc4ccccc4)sc3nc2C)c1` yielded a growth of 33%.
`O=C1C(Cl)=C(Oc2ccccc2)C(=O)c2ccccc21` was tested, and the growth was -0.942% (active).
`CC(C)OC(=O)c1ccc2[nH]c(O)c(C(=Nc3ccc(N(C)C(=O)CN4CCN(C)CC4)cc3)c3ccccc3)c2c1` was tested, and the growth was -47.7% (active).
Work on `N#CC1C=CN(CC(N)=O)c2ccc3cccnc3c21` (stereo unspecified) yielded a growth of 90.9%.
`S=C(Nc1ccc(-c2nc(N3CCOCC3)c3cccn3n2)cc1)Nc1cccnc1` was tested, and the growth was -4.82% (active).
`Cc1cc2c(O)c(-c3cccc(Cl)c3)c3sc(=O)oc3c2cc1C` gave a growth of 14.8%.
Work on `COC(=O)[C@H]1CCCN1C[C@@H](O)CN1C(=O)/C(=C\c2cc(OC)c(OC)c(OC)c2)c2ccccc21` yielded a growth of 86.7%.
`CS(=O)(=O)Nc1cc(-c2ccc3ncnc(Nc4c(Cl)ccc5c4OCO5)c3c2)cnc1Cl` was tested, and the growth was -30.6% (active).
In the case of `COc1ccc(C(=S)N2CCN(c3ccccc3Cl)CC2)cc1OC`, the growth is reported as 79%.
`CC(C)N1CN2C(=S)NC3C2N(C1)C(=S)N3C` (stereo unspecified) gave a growth of 92.4%.
`O=C(c1ccc(-c2nc(CSc3nc4ccccc4s3)no2)cc1)N1CCSCC1` was tested, and the growth was 11.1%.
`O=Nc1c(-c2c(O)[nH]c3ncccc23)[nH]c2ccccc12` was tested, and the growth was 49.1%.
Compound `O=C(CSc1nnc2n1S(=O)(=O)c1ccccc1N2c1ccccc1)Nc1nc2ccc(F)cc2s1` has a growth of 98.4%.
`O=C1/C(=C/c2ccccc2Br)COc2ccc(O)c(O)c21` was tested, and the growth was -7.17% (active).
For `CCOC(=O)C(=Cc1cccc(Br)c1)C(=O)OCC`, the growth was 1.63% (active).
`COC(C(=O)[C@@H](O)[C@@H](C)O)[C@@H]1Cc2cc3cc(O[C@H]4C[C@@H](O[C@H]5C[C@@H](O)[C@H](O)C(C)O5)[C@H](O)C(C)O4)cc(O)c3c(O)c2C(=O)[C@H]1O[C@H]1C[C@@H](O[C@H]2C[C@@H](O[C@H]3C[C@@H](OC)[C@H](O)C(C)O3)[C@@H](O)C(C)O2)[C@H](O)C(C)O1` (stereo partly specified) gave a growth of 35.2%.
For `Cc1ccc(-c2cc(-c3ccc(Cl)cc3)nc(NC(=O)c3cccnc3)n2)cc1`, the growth was 96.3%.
In the case of `Fc1cccc(CNc2c3ccccc3nc3ccccc23)c1F`, the growth is reported as 68.3%.
`CN(C)CC(=O)Nc1ccc2ncnc(Nc3ccc(Oc4cccc(C(F)(F)F)c4)c(Cl)c3)c2c1` was tested, and the growth was 48.6%.
For `Cc1cc(N)c2cc(NC(=O)/C=C\c3ccccc3Cl)ccc2n1`, the growth was -58.1% (active).
`N#CC1=C(N)Oc2c(sc3c(F)cccc23)C1c1ccc(F)cc1` (stereo unspecified) showed a growth of 42.5%.
`C/C(=C(/c1ccc(Cl)cc1)c1ccc(OCCN2CCCC2)cc1)c1ccc(Cl)cc1` gave a growth of 59.5%.
For `COC(=O)c1ccc2c(c1)C(=O)c1c-2n(CCCN)c(=O)c2cc([N+](=O)[O-])ccc12`, the growth was -80.3% (active).
Work on `CS(=O)(=O)C1=CN(CCO)C(=O)N2CCCN=C12` yielded a growth of 102%.
Work on `O=C1Nc2ccccc2[C@]12CC(c1ccccc1)=NN2` yielded a growth of 66.6%.
In the case of `O=C(Cn1c(=O)sc2nc3ccccc3nc21)Nc1ncc(Cc2cccc(Cl)c2Cl)s1`, the growth is reported as 81.6%.
For `O=C(N/N=C/c1ccc(F)cc1)c1ccc(C(F)(F)F)nc1Nc1cccc(C(F)(F)F)c1`, the growth was -3.3% (active).
`COC(=O)[C@]1(C)CCC[C@]2(C)[C@H]3C[C@H]4C(C(C)C)=C[C@]3(CC[C@H]21)[C@H]1[C@@H]4[C@@H](OCCC#N)CC[C@@H]1OCCC#N` was tested, and the growth was 9.81% (active).
`CN(C)c1ccc(Nc2cc(-c3cccc(OC(F)(F)F)c3)nc3ccc(N4CCCC4)cc23)cc1` showed a growth of 70.5%.
`CCn1c(=S)sc2c(Nc3ccc(F)cc3)nc(-c3cccnc3)nc21` gave a growth of 30.5%.
